Common to all, as to assay type: functional
Experiment [1] concerns Plasmodium falciparum. In words: GSK_TCMDC: Inhibition of Plasmodium falciparum 3D7 in whole red blood cells, using parasite LDH activity as an index of growth. Test compounds present at 2uM.
The subject of experiment [2] is Plasmodium falciparum. As to the kind of experiment: GSK_TCMDC: Inhibition of Plasmodium falciparum Dd2 in whole red blood cells, using parasite LDH activity as an index of growth. Test compounds present at 2uM.
In another experiment the test system is HepG2. As to the kind of experiment: GSK_TCMDC: Percent inhibition of human HepG2 cell line. Test compounds present at 10uM.

From ChEMBL document CHEMBL1157539, “Thousands of chemical starting points for antimalarial lead identification” (Nature, 2010) come the findings set out here.

A word on the Inhibition: it is the percentage by which the read-out fell short of the control. Consider `Nc1ncc(-c2ccc3[nH]ccc3c2)c2ccc(-c3ccncc3)cc12`, for which the Inhibition in the experiment with Plasmodium falciparum [1] is 100%; in the experiment with Plasmodium falciparum [2], 100%; in the experiment on HepG2 it was 42%.
Regarding `Cc1ccc2c(c1)NCC21CCN(C[C@@H](O)C2CCN(c3cc(C#N)ccn3)CC2)CC1C` (some centres not stated), the Inhibition in the experiment on Plasmodium falciparum [1] was 90%; in the experiment with Plasmodium falciparum [2] it was 79%; in the experiment on HepG2, 28%.
Taken in the same sequence, the figures for `Fc1ccc2[nH]c(-c3cccc(-c4ccc(CN5CCN(CCN6CCOCC6)CC5)cc4)c3)nc2c1.O=C(O)C(F)(F)F` were 100%, 100% and 30%.
Taken in the same sequence, the figures for `O=C(Nc1cccc(-c2ccc(CN3CCC(O)CC3)cc2)c1)c1ccc(Cl)cc1.O=C(O)C(F)(F)F` were 95%, 8% and 46%.
Regarding `N#Cc1ccc(-c2ccc(C(=O)NCCCCN3CCC(c4ccc5c(c4OCC(N)=O)CCCC5)CC3)nc2)cc1`, the Inhibition amounted to 100% with Plasmodium falciparum [1], 97% with Plasmodium falciparum [2] and 21% with HepG2.
Taken in the same sequence, the figures for `O=C(Nc1ccccc1C(F)(F)F)Nc1nn(Cc2c(F)cccc2Cl)cc1Br` were 100%, 86% and 0%.
Taken in the same sequence, the figures for `c1cc(Nc2nccc(-c3cnn4ncccc34)n2)cc(-c2cnco2)c1` were 96%, 83% and 54%.
With `NC(=O)CCC(NC(=O)CNC(=O)Nc1cccc(C(F)(F)F)c1)C(=O)O` (configuration not stated), the Inhibition in the experiment on Plasmodium falciparum [1] is recorded as 97%; in the experiment with Plasmodium falciparum [2] it was 93%; with HepG2 it was 1%.
Taken in the same sequence, the figures for `COc1ccc(NC(=O)CCNc2cc(C)nc(NCc3ccccc3C)n2)cc1.O=C(O)C(F)(F)F` were 94%, 61% and 7%.
On to `CNC(=O)Cc1ccc(C(=O)Nc2cccc(-c3ccc(-c4nc5cccc(C)c5[nH]4)s3)c2)cc1`, for which the Inhibition with Plasmodium falciparum [1] came to 91%; in the experiment on Plasmodium falciparum [2], 25%; in the experiment with HepG2 it was 66%.
Regarding `Cl.Nc1cccc(C=CC(=O)N=c2cc[nH]c3ccccc23)c1`, the Inhibition stood at 98% in the experiment on Plasmodium falciparum [1], 60% in the experiment on Plasmodium falciparum [2] and 7% in the experiment on HepG2.
Taken in the same sequence, the figures for `CCOc1ccc(C(=O)N2CCOC(CCN3CCC(c4ccccc4)CC3)(c3ccc(Cl)c(Cl)c3)C2)cc1` (configuration not stated) were 88%, 71% and 14%.
`COc1cccc(-c2[nH]c3ccccc3c2CN2CCC(c3c(C)cccc3C)CC2)c1`: the Inhibition in the experiment on Plasmodium falciparum [1] is 99%; with Plasmodium falciparum [2], 24%; in the experiment on HepG2, 32%.
As for `COCCNCc1ccc(-c2ccccc2CNC2CCN(Cc3ccccc3)CC2)cc1.O=C(O)C(F)(F)F`, the Inhibition amounted to 97% with Plasmodium falciparum [1], 28% in the experiment on Plasmodium falciparum [2] and 17% in the experiment with HepG2.
Take `COC(=O)c1cccc(CNCc2cccc(-c3ccc(-c4nc5ccccc5[nH]4)cc3)c2)c1.O=C(O)C(F)(F)F`: the Inhibition in the experiment on Plasmodium falciparum [1] was 99%; in the experiment with Plasmodium falciparum [2], 51%; in the experiment with HepG2, 0%.
For `Cc1nc(-c2cccc(C(=O)NC3CCC(CCN4CCc5ccc(-c6cccnc6)cc5CC4)CC3)c2)no1.Cl` (configuration not stated), in that order: 98%, 4% and 17%.
Take `CCCN1CCN(c2cc(S(=O)(=O)Nc3ccc(C(=O)NCc4cccc(C(F)(F)F)c4)cc3)ccc2OC)CC1.O=C(O)C(F)(F)F`: the Inhibition in the experiment on Plasmodium falciparum [1] stood at 92%; in the experiment on Plasmodium falciparum [2], 8%; in the experiment with HepG2, 27%.
`CC(C)N1CCN(C(CN2CCN(CCCOc3ccc(-c4ccccc4)cc3)CC2)c2ccc(F)cc2)CC1.Cl` (configuration not stated): the Inhibition in the experiment with Plasmodium falciparum [1], in the experiment on Plasmodium falciparum [2] and in the experiment with HepG2 was 100% in each case.
On to `CN(CCN)Cc1ccc(-c2ccc(-c3nc4cc(F)ccc4[nH]3)s2)cc1.O=C(O)C(F)(F)F`, for which the Inhibition with Plasmodium falciparum [1] is given as 96%; in the experiment with Plasmodium falciparum [2], 81%; with HepG2, 31%.
Taken in the same sequence, the figures for `CCCC(C)n1ccc2c3c(N)nc(N)nc3ccc21` (configuration not stated) were 94%, 91% and 70%.
Taken in the same sequence, the figures for `CC(C)(C)OC(=O)N(Cc1cc(-n2nnnc2C(F)(F)F)ccc1O)[C@H]1CCCN(C(=O)OC(C)(C)C)[C@H]1c1ccccc1` were 98%, 66% and 14%.
`CCOc1cc(C(=O)NC2CC(C)(C)N(C)C(C)(C)C2)ccc1-c1nc2cc(Cl)c(Cl)cc2[nH]1`: the Inhibition was 100% in the experiment on Plasmodium falciparum [1], 49% in the experiment on Plasmodium falciparum [2] and 64% with HepG2.
Taken in the same sequence, the figures for `Cc1cccc(Nc2nccc(NCC(O)c3cccc(C(F)(F)F)c3)n2)c1` (configuration not stated) were 100%, 94% and 25%.
Taken in the same sequence, the figures for `CS(=O)(=O)O.FC(F)(F)COc1c(CCNCCCCNCCc2ccc3ccccc3c2OCC(F)(F)F)ccc2ccccc12` were 100%, 97% and 99%.
For `O=C(Nc1ccc(-c2nc3ccccc3[nH]2)cc1)C1CCCN(C2CCC2)C1` (configuration not stated), in that order: 90%, 5% and 0%.
Take `COc1ccc(-c2nonc2NC(=O)c2cccc(Cl)c2)cc1OC`: the figures for the Inhibition in the experiment on Plasmodium falciparum [1], in the experiment with Plasmodium falciparum [2] and with HepG2 were 98%, 63% and 41%, respectively.
In the case of `COc1ccc(-c2ccc(NC(=O)c3ccc(C#N)cc3)cc2)cc1CNC(C)C.O=C(O)C(F)(F)F`, the Inhibition in the experiment with Plasmodium falciparum [1] came to 100%; with Plasmodium falciparum [2] it was 38%; with HepG2, 19%.
For `Cc1nc(N)nc(N)c1-c1cc(Cl)c(N)c(Cl)c1`, in that order: 94%, 2% and 62%.
Take `Cc1cc(NCCc2cccc(F)c2)nc(NC(=N)Nc2cccc(C(F)(F)F)c2)n1`: the values for the Inhibition with Plasmodium falciparum [1], in the experiment on Plasmodium falciparum [2] and in the experiment on HepG2 were 100%, 99% and 42%, respectively.
Taken in the same sequence, the figures for `Clc1ccc(CNc2ccnc(NCc3cccnc3N3CCCC3)n2)c(Cl)c1` were 85%, 53% and 37%.
For `COc1cccc(C(=O)NC(c2ccccc2OC)c2cc(Cl)c3cccnc3c2O)c1` (configuration not stated), in that order: 91%, 36% and 58%.
Taken in the same sequence, the figures for `Cc1cccc2nc(-c3ccc(-c4ccc(CNCCCN5CCCC5=O)cc4)cc3)[nH]c12.O=C(O)C(F)(F)F` were 100%, 47% and 7%.
`Cc1[nH]c(C)c(-c2ccc(OCc3ccccc3)cc2)c(=O)c1Br`: the Inhibition amounted to 97% in the experiment on Plasmodium falciparum [1], 96% in the experiment with Plasmodium falciparum [2] and 19% in the experiment on HepG2.
For `CN(C)c1ccc(-c2ccc(C(=O)NC3CCN(Cc4cccc(C(F)(F)F)c4)CC3)s2)cc1.O=C(O)C(F)(F)F`, in that order: 96%, 77% and 35%.
Regarding `CCCc1cc(OC)c(C[C@H]2c3cc(O)c(Cl)cc3CCN2C)cc1OC.Cl`, the Inhibition with Plasmodium falciparum [1] is 97%; in the experiment with Plasmodium falciparum [2], 98%; with HepG2, 0%.
For the compound `CC(C)CCN1CCC(Oc2ccc(NC(=O)c3ccco3)cc2Cl)CC1.O=C(O)C(F)(F)F`, the Inhibition in the experiment with Plasmodium falciparum [1] was determined as 95%; with Plasmodium falciparum [2] it was 93%; in the experiment on HepG2 it was 1%.
As to `Cc1ccccc1C1CCN(C2CCC(NC(=O)c3cc(-c4ccccc4)oc3C)CC2)CC1` (configuration not stated), the Inhibition in the experiment with Plasmodium falciparum [1] stood at 100%; in the experiment with Plasmodium falciparum [2] it was 32%; in the experiment on HepG2, 46%.
For `O=C(/C=C/c1ccc(Cl)c(Cl)c1)NCCCCCCN1CCCN(C(=O)Nc2ccc(F)c(F)c2)CC1`, in that order: 89%, 2% and 72%.
Turning to `CCN(CC)CCCNc1c2ccccc2nc2ccccc12.Cl`, the Inhibition in the experiment on Plasmodium falciparum [1] is reported as 100%; with Plasmodium falciparum [2], 0%; in the experiment with HepG2 it was 17%.
Taken in the same sequence, the figures for `Cc1cccc(C(=O)Nc2ccnc(N3CCC(N(C)Cc4cccc(O)c4)CC3)c2)c1.O=C(O)C(F)(F)F` were 95%, 41% and 7%.
On to `Cc1cc(OCC2CCN(c3ncc(C(=O)NC4CC4)cc3Cl)CC2)ccc1F`, for which the Inhibition in the experiment with Plasmodium falciparum [1] was 96%; with Plasmodium falciparum [2], 96%; in the experiment on HepG2 it was 16%.
Turning to `O=C(Nc1cccc(CN2CCCN(Cc3ccc4c(c3)OCO4)CC2)c1)c1ccc2ccccc2c1.O=C(O)C(F)(F)F`, the Inhibition in the experiment on Plasmodium falciparum [1] was determined as 86%; in the experiment with Plasmodium falciparum [2], 14%; with HepG2 it was 7%.
Taken in the same sequence, the figures for `CCCNCc1ccc(-c2ccc(CN(CCOC)C(=O)COc3ccccc3Cl)cc2)nc1.O=C(O)C(F)(F)F` were 96%, 29% and 0%.
For `CCN(CC)CCOc1ccc(N(Cc2ccc(C(C)(C)C)cc2)C(=O)c2ccc(Cc3ccccc3)cc2)cc1OC.Cl`, the figures for the Inhibition with Plasmodium falciparum [1], in the experiment with Plasmodium falciparum [2] and in the experiment on HepG2 were 99%, 73% and 5%, respectively.
